HCMV antiviral = inhibitors of human cytomegalovirus; HFF cells, HCMV-luciferase reporter, 72 h; hits give low values; activity change, negative = inhibition, % at 57.5 µM; 410,000 tested, 4.5% active; in the data active = activity change below about -60%; inconclusive = no clear call, values can overlap the other calls; inactive = above about -39%
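Luciferase read-out from HCMV-luciferase-infected HFFs (MOI 1 PFU/cell) 72 h post infection at 37C; compounds added after 16 h cell attachment; activity normalized between buffer-only basal and Salinomycin (10uM) inhibitor controls.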
HCV inh = inhibitors of hepatitis C virus infection. Potency, µM (series often up to 41.8 µM), for the others: at the top dose activity change, negative = inhibition, actives largely listed as inhibitors. Huh7.5.1 HCVcc-Cre infection, luciferase reporter, 44 h. 340,000 tested, 3.4% active; active = well fitted inhibition curve with a large enough effect; inconclusive = small, poorly fitted or top-dose-only effect, or another doubt; inactive = no such curve, though single readings can be large or run the other way; note: potency is the fitted concentration of half-maximal effect
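Infectious HCVcc-Cre (~0.5 moi) was added to cells just after compound, with cells seeded 4 h earlier at 1,000 per well. Luciferase activity after 44 h culture reported infection; substrate was incubated 15 min at room temperature before reading.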
Vaccinia mCherry = inhibitors of vaccinia virus infection (mCherry reporter signal); Vaccinia virus mCherry reporter infection, fluorescence; Potency, µM (titrated, usually from 36.5 µM), without a hit: at the top dose activity change, negative = inhibition, most hits filed as inhibitors; 310,000 tested, 0.63% active; calls by dose curve; tested in A549 cells; note: potency is the fitted concentration of half-maximal effect; nearly all actives have a fitted effect of over 35% in size
FMDV antiviral = antivirals against foot and mouth disease virus; FMDV antiviral cell-based qHTS; 410,000 tested, 1.2% active; Potency, µM (highest dose often 57.9 µM), inactives show top-dose activity change, negative = inhibition, most hits filed as inhibitors; calls by dose curve; tested in HEK293T cells; note: read-out not given here; potency is the fitted concentration of half-maximal effect; nearly all actives have a fitted effect of over 45% in size
Vaccinia Venus = inhibitors of vaccinia virus (Venus reporter); Potency, µM (titrated, usually from 36.5 µM), inactives show at the top dose activity change, negative = inhibition, hits mostly inhibitors; 330,000 tested, 0.46% active; AID 720580; Vaccinia virus Venus reporter expression, fluorescence; calls by dose curve; tested in A549 cells; note: potency is the fitted concentration of half-maximal effect; nearly all actives have a fitted effect of over 30% in size
Starred values were filed as active, the others as inactive; i = inactive; ? = inconclusive; nt = no result given; ! = not active in a repeat; [ ] = remark or other dose. Hits are enriched below; roughly 7.3% of the tested compounds scored in any of these assays. % is set by controls: 0 for no effect and ±100 for the full control effect.

SMILES | HCMV antiviral | HCV inh | Vaccinia mCherry | FMDV antiviral | Vaccinia Venus
COc1ccc(NC(=O)CCNS(=O)(=O)c2ccc3c(c2)CCCC(=O)N3)cc1 | -11.2 | nt | -3.0% | 6.0% | 5.4%
Cc1noc(C)c1COc1ccccc1C(=O)N(C)CC(=O)Nc1ccc(F)cc1 | 22.4 | -24.0% | -10.5% | -18.8% | 1.1%
CC(=O)Nc1ccc(S(=O)(=O)N2Cc3cnnn3-c3ccccc3C2C#N)cc1 (configuration not stated) | 8.5 | 0.316µM* | -8.8% | -9.3% | 2.3%
c1cncc(-c2nc(NCc3ccc4c(c3)OCO4)c3ccccc3n2)c1 | 0.0 | 11.2µM* | nt | ? | nt
COc1nc(N2CCOCC2)nc(-n2cccc2)n1 | 18.3 | 0.891µM* | nt | -13.9% | nt
Cc1ccc(-c2cc(-c3ccccc3)c3c(N)c(S(C)(=O)=O)sc3n2)cc1 | 47.5 | -7.3% | ? | -8.3% | ?
COc1ccccc1N(C)S(=O)(=O)c1ccc(C(=O)Nc2cccc(S(=O)(=O)N3CCOCC3)c2)cc1 | ? | 10µM* | nt | 25.1µM* | nt
COc1ccccc1-n1cnnc1SCC(=O)NC1CCCCC1 | -82.8* | -9.4% | nt | -8.6% | nt
COC(=O)c1ccccc1NC(=O)NCCc1c(C)nn(C)c1C | -9.2 | nt | -11.9% | 7.4% | -3.1%
O=C1NC2(CCCCC2)N(C(=O)c2ccccc2)C2=C1CCCC2 | ? | 3.16µM* | nt | -13.3% | nt
COc1cccc(CNC(=O)c2cc(-c3ccc(Cl)cc3)n[nH]2)c1 | -13.6 | nt | -2.9% | -0.8% | -5.8%
COC(=O)c1c(NC(=O)c2cc(=O)c3cc(C)cc(C)c3o2)sc2c1CCC2 | -3.9 | nt | -0.1% | -6.1% | 0.0%
O=C(CCCN1C(=O)/C(=C/c2ccccc2)SC1=S)Nc1ccccc1O | -99.9* | ? | ? | -23.2% | ?
CC(C)CC(N(C)C)C1(c2ccc(Cl)cc2)CCC1 (configuration not stated) | ? | 3.55µM*! | -2.3% | ? | -12.5%
c1ccc(CNc2nc(-c3cccnc3)nc3ccccc23)cc1 | -36.9 | ? | nt | ? | nt
Cc1n[nH]c(C)c1CCCCOc1ccccc1[N+](=O)[O-] | ? | 0.1% | nt | ? | nt
CCOC(=O)C1CCN(C(=O)c2ccc(S(=O)(=O)Nc3ccccc3Cl)cc2)CC1 | -6.4 | -9.7% | -5.9% | -4.9% | -4.9%
COc1ccc(C(=O)Nc2cccc(S(=O)(=O)N(C)C)c2)cc1S(=O)(=O)N1CCOCC1 | 0.6 | ? | -5.3% | -22.7% | -10.9%
O=C(CCN1C(=O)c2ccccc2C1=O)Oc1ccc2ccccc2c1 | 46.3 | 6.2% | -4.1% | 14.8% | -5.6%
c1cncc(CNc2nc(-c3cccnc3)nc3ccccc23)c1 | -12.3 | 22.4µM* | i | -16.7% | -17.2%
O=C(OCCO)c1c(C2=CCCCC2)oc2c1C(OCCO)CCC2 (configuration not stated) | -0.9 | nt | 20.3% | -18.4% | 5.2%
CCc1ccccc1N(C)C | nt | nt | -7.7% | nt | -4.1%
CC1=CC(C)(C)Nc2ccc(OC(=O)CCN3C(=O)c4ccccc4C3=O)cc21 | -99.5* | ? | -4.8% | ? | 71.6%
Cc1cc(C(=O)N2CCOc3ccc(CN4CCC(Oc5cccnc5)CC4)cc3C2)c(C)o1 | nt | nt | -9.1% | -23.3% | 2.6%
CCCCNC(=O)c1nc2cc(C)c(C)cc2nc1-c1ccccc1 | 17.5 | nt | nt | nt | nt
SMILES | HCMV antiviral | HCV inh | Vaccinia mCherry | FMDV antiviral | Vaccinia Venus
CCCc1nn2c(=O)cc(COC(=O)c3cccc(NC(=O)COc4ccccc4C)c3)nc2s1 | 20.3 | nt | -8.1%[7.34 µM] | 14.1µM* | -8.1%[7.34 µM]
CN(C)C(=O)Oc1ccc2oc(=O)cc(-c3cc4ccccc4o3)c2c1 | -20.0 | 11.2µM* | nt | 0.0% | nt
CN(C)CCCNc1cc(N2CCN(C)CC2)ncn1 | nt | nt | -10.5% | nt | -9.4%
O=C(CCCN1C(=O)S/C(=C\c2ccccc2)C1=O)NNC(=O)c1ccccc1O | -82.7* | ? | -3.2% | ? | -7.0%
CN1Cc2cnnn2-c2ccccc2C1C#N (configuration not stated) | -63.5* | 16.2%[8.37 µM] | -24.5% | -17.9% | -23.2%
Cc1cccc(NC(=O)c2cc3c(=O)n4ccccc4nc3n2C)c1C | -24.5 | nt | ? | 15.0% | ?
O=C(/C=C/c1c(F)cccc1Cl)Nc1ncccn1 | 20.6 | 4.5% | -21.2% | 23.3% | -5.2%
Cc1cc2oc(=O)cc(-c3cc4ccccc4o3)c2cc1OC(=O)N(C)C | -16.2 | 5.01µM* | -10.0% | -27.8% | -2.8%
Fc1ccc(CNc2nc(-c3cccnc3)nc3ccccc23)cc1 | 17.6 | 11.2µM* | -9.1% | -20.2% | -5.2%
Oc1ccc(Br)cc1CNc1cccc2cccnc12 | -62.4* | 14.3% | ? | -4.3% | -15.9%
N#CCOc1nc(N2CCCC2)nc(N2CCCC2)n1 | -23.7 | ? | nt | 4.3% | nt
O=C(CCCN1C(=O)/C(=C/c2ccccc2)SC1=S)NCCCn1ccnc1 | -97.6* | -17.3% | nt | -11.5% | nt
Cc1cc2nc(C)c(-c3nc4ccccc4[nH]3)nc2cc1C | 20.3 | nt | nt | nt | nt
CCCCn1c(NC(=O)c2ccc(Br)o2)c(C(=O)OCC)c2nc3ccccc3nc21 | -71.1* | ? | -27.6% | -14.4% | 1.6%
COCCOC(=O)c1c(C)oc2ccc(O)c(CN3CCC(C)CC3)c12 (tested in a mixture with another compound) | -4.0 | -17.8% | ? | ? | 0.0%
N#CC1c2ccccc2-n2nncc2CN1Cc1cc(Cl)cc(Cl)c1 (configuration not stated) | -99.6* | 5.62µM* | -13.4% | 8.91µM* | 0.3%
CN(c1ccccc1)S(=O)(=O)c1ccc(C(=O)Nc2cccc(S(=O)(=O)N3CCOCC3)c2)cc1 | -94.6* | nt | ? | ? | ?
CCN1C(=O)S/C(=C/c2ccc(Oc3ccc([N+](=O)[O-])cn3)c(OC)c2)C1=O | ? | -18.6% | -17.6% | -16.9% | ?
COc1nc(C#N)nc(N2CCCC2)n1 | nt | nt | -18.6% | nt | -6.6%
CCOc1ccc(CN(C)c2nc(-c3cccnc3)nc3ccccc23)cc1OC | -17.8 | ? | ? | 25.1µM* | ?
CN(C)c1ccc(C=c2c3ccccc3n3c2cc(-c2ccccc2)[n+]3C)cc1 | -99.0* | ? | 86.8% | 15.8µM* | 251.8%
CCCCCCn1c(=O)c(C(=O)Nc2nc(CC(=O)OCC)cs2)c(O)c2ccccc21 | 2.3 | ? | i[7.34 µM] | -8.3% | -0.4%[7.34 µM]
CCc1nc2nc(C)cc(Nc3ccc(OC)cc3OC)n2n1 | -2.5 | nt | -1.9% | 0.0% | -5.7%
O=C1CC(c2cc(Br)ccc2F)c2cc3c(cc2N1)CCC3 (configuration not stated) | -73.4* | ? | nt | -13.6% | nt
CCOC(=O)C1CSCCS(=O)(=O)N1Cc1ccc(C)cc1 (configuration not stated) | 22.8 | nt | nt | nt | nt
CCOc1ccc(CCNC(=O)c2cnc3sc(N4CCC(C)CC4)nn3c2=O)cc1 | 14.0 | nt | -14.1% | ? | -16.3%
C/C(=N\NC(=O)COc1ccc(C)cc1[N+](=O)[O-])c1cccs1 | 21.3 | -15.8% | -16.1% | 12.0% | -4.4%
Cc1ccc(S(=O)(=O)N2C[C@H]3n4c(=O)ccc(=O)n4C[C@H](OC(=O)NCc4ccccc4F)[C@@]3(O)C2)cc1 | -102.0* | nt | ? | 20µM* | ?

Screening data as filed in PubChem BioAssay.
